One molecule from ChEMBL document CHEMBL2218924, “A broad activity screen in support of a chemogenomic map for kinase signalling research and drug discovery” (Biochem J, 2013) can be followed below.

Broadly, the residual activity is the signal under treatment as a percentage of the control signal.

Experiment [1] addresses T1, Ephrin type-A receptor 3 (Homo sapiens) (UniProt P29320).
T1 sequence (whole entry): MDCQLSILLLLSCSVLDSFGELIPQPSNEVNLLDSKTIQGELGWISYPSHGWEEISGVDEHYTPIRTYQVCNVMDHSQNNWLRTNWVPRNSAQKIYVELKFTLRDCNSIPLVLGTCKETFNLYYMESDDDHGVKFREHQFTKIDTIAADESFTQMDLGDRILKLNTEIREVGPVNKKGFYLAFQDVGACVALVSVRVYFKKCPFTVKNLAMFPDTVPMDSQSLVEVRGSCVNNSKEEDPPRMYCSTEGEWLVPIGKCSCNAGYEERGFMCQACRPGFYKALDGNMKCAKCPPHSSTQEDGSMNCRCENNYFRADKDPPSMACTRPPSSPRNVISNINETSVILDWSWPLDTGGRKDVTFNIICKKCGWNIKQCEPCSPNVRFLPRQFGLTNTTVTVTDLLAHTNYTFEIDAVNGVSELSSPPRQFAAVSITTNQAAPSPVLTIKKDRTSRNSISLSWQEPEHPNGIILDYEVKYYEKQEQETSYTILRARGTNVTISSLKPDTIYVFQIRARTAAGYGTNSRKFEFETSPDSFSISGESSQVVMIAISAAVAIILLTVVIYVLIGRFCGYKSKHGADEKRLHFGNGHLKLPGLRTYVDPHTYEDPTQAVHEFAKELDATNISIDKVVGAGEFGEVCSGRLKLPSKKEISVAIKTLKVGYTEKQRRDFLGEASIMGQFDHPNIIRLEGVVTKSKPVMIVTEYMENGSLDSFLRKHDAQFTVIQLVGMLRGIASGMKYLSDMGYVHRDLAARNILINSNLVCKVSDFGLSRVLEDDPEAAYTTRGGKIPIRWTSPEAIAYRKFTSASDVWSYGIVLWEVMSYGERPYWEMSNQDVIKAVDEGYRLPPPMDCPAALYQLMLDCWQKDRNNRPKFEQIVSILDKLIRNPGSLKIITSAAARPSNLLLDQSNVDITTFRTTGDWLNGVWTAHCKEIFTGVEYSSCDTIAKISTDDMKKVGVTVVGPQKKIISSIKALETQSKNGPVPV
Conditions: at 10 µM.

Experiment [2] deals with Ephrin type-A receptor 4 (Homo sapiens) (UniProt P54764). Conditions: at 1 µM.
Sequence of Ephrin type-A receptor 4 (Homo sapiens) (P54764 whole entry): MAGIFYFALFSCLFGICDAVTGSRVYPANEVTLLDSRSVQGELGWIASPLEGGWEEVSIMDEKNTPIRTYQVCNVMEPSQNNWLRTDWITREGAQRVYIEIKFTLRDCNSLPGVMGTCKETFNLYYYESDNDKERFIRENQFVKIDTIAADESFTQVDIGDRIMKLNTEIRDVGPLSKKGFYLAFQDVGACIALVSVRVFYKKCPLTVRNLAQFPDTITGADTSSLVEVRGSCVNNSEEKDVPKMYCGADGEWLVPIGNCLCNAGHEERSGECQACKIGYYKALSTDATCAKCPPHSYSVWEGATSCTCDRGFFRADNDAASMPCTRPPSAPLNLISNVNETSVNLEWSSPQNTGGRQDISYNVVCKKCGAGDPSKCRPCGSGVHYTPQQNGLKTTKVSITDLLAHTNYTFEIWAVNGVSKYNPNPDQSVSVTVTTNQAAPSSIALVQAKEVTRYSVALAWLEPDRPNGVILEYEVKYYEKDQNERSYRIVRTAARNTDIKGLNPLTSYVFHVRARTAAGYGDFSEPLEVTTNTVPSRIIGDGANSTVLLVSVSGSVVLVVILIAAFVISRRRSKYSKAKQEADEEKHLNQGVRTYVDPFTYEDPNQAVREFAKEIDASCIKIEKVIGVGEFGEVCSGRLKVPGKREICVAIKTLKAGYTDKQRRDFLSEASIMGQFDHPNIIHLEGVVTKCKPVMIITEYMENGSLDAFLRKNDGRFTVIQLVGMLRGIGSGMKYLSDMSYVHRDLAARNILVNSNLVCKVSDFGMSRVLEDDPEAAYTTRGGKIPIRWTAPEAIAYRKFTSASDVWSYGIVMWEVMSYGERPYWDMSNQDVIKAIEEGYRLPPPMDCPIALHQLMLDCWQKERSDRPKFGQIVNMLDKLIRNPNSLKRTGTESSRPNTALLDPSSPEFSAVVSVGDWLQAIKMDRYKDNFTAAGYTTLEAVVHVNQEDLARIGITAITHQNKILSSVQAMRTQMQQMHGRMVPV
For experiment [3] the target is unchanged. The following applies: at 10 µM.
Experiment [4] deals with Ephrin type-A receptor 5 (Homo sapiens) (UniProt P54756). The following applies: at 1 µM.
Sequence of Ephrin type-A receptor 5 (Homo sapiens) (P54756 whole entry): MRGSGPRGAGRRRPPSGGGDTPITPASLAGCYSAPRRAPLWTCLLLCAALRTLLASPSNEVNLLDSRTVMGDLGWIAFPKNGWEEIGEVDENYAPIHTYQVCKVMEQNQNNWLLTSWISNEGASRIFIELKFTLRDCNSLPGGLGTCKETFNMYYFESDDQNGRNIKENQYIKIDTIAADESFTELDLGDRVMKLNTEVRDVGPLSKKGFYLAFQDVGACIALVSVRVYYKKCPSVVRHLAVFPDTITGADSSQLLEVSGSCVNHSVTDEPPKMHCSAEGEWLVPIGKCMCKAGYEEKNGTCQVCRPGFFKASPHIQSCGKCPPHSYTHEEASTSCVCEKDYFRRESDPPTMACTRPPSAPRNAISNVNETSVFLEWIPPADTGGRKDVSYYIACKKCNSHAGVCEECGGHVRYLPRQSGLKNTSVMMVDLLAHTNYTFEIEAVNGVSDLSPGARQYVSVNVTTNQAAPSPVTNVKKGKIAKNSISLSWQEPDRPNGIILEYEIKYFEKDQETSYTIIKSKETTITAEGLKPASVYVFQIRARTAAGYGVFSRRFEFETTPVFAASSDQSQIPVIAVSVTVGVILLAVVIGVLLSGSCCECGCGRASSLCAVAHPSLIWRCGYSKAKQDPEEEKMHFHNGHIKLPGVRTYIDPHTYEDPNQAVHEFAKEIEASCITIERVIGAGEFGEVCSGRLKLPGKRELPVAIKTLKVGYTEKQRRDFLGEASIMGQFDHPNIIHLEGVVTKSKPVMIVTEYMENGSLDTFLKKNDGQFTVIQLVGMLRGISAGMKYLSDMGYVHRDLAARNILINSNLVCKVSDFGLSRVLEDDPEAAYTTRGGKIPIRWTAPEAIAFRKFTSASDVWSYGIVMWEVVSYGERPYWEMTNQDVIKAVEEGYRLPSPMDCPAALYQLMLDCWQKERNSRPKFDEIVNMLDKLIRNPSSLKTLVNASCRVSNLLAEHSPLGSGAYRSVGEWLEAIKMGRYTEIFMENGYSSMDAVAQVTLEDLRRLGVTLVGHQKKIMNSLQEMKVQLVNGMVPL
The target is the same in experiment [5]. Conditions: at 10 µM.
Experiment [6] deals with T2, Ephrin type-B receptor 1 (Homo sapiens) (UniProt P54762).
T2 sequence (whole entry): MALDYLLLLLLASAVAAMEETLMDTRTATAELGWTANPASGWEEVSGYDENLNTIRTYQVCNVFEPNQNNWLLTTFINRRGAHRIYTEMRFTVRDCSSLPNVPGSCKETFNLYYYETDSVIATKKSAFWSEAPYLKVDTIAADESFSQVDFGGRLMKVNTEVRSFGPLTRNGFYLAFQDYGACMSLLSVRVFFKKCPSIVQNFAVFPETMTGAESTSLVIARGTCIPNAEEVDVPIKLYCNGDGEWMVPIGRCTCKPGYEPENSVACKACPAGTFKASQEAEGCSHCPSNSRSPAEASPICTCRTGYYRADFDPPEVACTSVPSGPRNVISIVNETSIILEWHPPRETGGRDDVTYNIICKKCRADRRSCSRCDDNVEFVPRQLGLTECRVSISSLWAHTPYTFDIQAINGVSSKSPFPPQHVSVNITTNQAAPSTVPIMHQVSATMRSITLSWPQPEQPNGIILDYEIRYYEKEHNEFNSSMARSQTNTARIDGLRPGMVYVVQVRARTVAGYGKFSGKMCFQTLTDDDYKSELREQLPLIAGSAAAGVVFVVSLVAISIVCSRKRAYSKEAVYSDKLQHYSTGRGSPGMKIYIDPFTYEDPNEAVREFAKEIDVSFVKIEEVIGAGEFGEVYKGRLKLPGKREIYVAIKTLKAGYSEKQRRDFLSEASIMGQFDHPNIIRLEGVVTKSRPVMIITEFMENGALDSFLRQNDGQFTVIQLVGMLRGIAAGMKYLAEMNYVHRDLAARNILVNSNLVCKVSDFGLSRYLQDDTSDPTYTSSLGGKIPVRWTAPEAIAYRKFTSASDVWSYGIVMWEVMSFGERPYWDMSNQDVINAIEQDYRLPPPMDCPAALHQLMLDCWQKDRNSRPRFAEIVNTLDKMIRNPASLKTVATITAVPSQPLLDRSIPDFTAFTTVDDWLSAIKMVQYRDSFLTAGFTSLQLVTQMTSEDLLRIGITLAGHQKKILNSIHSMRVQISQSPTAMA
Conditions: at 1 µM.

In experiment [7] the target is T2, Ephrin type-B receptor 1 (Homo sapiens). The following applies: at 10 µM.
In experiment [8] the target is T3, Ephrin type-B receptor 2 (Homo sapiens) (UniProt P29323).
T3 sequence (whole entry): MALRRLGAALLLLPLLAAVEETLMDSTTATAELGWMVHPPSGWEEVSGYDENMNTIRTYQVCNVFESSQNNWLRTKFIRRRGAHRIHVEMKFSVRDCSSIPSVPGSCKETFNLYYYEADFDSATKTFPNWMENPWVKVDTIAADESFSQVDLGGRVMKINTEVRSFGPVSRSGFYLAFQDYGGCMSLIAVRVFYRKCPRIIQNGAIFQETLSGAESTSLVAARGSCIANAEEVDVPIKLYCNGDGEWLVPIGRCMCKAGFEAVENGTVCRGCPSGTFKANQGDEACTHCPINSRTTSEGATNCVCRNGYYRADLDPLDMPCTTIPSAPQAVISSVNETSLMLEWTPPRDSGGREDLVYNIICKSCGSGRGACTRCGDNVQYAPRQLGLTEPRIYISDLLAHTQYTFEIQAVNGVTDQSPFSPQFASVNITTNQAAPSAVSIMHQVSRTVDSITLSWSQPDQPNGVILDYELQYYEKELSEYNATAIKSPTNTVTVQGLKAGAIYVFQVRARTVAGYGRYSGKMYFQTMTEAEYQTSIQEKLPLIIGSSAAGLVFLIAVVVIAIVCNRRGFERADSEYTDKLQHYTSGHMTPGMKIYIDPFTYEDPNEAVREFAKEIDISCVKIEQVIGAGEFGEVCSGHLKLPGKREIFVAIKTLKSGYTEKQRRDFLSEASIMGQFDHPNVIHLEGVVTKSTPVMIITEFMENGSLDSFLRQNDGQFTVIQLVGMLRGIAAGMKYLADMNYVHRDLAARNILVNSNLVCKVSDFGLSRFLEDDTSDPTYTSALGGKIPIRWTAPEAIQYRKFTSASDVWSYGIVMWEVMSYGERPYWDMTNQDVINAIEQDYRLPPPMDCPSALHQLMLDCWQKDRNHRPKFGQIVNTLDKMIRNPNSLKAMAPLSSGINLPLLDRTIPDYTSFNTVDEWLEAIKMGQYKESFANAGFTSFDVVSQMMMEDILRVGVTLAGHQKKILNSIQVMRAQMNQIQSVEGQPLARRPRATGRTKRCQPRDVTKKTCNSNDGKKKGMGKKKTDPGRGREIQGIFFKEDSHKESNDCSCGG
Conditions: at 1 µM.

For experiment [9], the target named is T3, Ephrin type-B receptor 2 (Homo sapiens). Conditions: at 10 µM.
The target in experiment [10] is Receptor tyrosine-protein kinase erbB-4 (Homo sapiens) (UniProt Q15303). The following applies: at 1 µM.
Sequence of Receptor tyrosine-protein kinase erbB-4 (Homo sapiens) (Q15303 whole entry): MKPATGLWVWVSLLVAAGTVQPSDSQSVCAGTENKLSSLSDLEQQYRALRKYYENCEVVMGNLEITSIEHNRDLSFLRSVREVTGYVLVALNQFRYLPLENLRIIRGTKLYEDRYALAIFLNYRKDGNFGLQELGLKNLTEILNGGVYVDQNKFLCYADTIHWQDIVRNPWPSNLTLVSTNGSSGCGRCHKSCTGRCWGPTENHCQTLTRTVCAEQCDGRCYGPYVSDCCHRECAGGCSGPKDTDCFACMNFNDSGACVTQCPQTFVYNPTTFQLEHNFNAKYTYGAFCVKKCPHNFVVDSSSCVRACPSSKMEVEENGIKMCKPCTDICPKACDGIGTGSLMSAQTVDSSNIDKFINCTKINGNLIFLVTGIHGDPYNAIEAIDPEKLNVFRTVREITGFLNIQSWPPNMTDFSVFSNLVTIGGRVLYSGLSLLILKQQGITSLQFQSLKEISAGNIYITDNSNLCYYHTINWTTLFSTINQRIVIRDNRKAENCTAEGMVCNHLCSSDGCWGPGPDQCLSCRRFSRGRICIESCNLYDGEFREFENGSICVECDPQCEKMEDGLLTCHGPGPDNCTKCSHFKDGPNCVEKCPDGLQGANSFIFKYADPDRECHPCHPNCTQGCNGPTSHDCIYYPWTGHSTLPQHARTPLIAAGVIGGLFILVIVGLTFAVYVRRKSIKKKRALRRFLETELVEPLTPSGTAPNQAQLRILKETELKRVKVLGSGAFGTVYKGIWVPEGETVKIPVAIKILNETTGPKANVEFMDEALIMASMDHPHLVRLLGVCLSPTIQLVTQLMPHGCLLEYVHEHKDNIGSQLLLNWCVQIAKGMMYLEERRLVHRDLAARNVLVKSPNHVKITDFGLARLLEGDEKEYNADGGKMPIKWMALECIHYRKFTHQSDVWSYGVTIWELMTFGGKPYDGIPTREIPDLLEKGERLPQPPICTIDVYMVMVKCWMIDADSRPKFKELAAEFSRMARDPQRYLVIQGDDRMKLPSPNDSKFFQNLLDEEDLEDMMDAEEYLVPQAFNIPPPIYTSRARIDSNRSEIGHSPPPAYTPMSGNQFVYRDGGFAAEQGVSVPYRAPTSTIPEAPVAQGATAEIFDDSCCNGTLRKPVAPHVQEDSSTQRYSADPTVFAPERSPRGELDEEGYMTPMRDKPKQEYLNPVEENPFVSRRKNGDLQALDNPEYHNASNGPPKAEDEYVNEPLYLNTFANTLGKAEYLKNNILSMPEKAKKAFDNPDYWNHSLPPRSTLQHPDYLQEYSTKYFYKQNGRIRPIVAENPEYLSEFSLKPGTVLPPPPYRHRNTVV
Experiment [11] has the same target. Conditions: at 10 µM.

Structures are written as SMILES.

Turning to `N#Cc1cnc2cnc(NCc3cccnc3)cc2c1Nc1ccc(F)c(Cl)c1`, the residual activity is 72% in experiment [1]; 103% in [2]; 76% in experiment [3]; 56% in experiment [4]; 46% in experiment [5]; 100% in [6]. In addition, the residual activity in experiment [7] was found to be 89%; in experiment [8] it was 99%; in experiment [9], 100%; in experiment [10], 132%; in experiment [11], 128%.
